# PubChem BioAssay (NCATS)
# Inconclusive results are not listed. The source made the active and inactive calls. Unless noted, calls come from the whole dose curve; as a rule, active = well fitted curve in the direction sought with a large enough effect; inconclusive = small, poorly fitted or top-dose-only effect, or another doubt; inactive = no such curve, though single readings can be large; an effect the other way counts as inactive or inconclusive.
# Columns and labels:
# [1] = target: Lysosomal acid glucosylceramidase (Homo sapiens) (UniProt P04062); experiment: Glucocerebrosidase-p2 (AID 348; in the data active = potency below about 10 µM; note: potency is the fitted concentration of half-maximal effect); conditions: purified GBA, blue fluorogenic substrate, 40 min
# Lysosomal acid glucosylceramidase (Homo sapiens), sequence (P04062 whole entry, looked up): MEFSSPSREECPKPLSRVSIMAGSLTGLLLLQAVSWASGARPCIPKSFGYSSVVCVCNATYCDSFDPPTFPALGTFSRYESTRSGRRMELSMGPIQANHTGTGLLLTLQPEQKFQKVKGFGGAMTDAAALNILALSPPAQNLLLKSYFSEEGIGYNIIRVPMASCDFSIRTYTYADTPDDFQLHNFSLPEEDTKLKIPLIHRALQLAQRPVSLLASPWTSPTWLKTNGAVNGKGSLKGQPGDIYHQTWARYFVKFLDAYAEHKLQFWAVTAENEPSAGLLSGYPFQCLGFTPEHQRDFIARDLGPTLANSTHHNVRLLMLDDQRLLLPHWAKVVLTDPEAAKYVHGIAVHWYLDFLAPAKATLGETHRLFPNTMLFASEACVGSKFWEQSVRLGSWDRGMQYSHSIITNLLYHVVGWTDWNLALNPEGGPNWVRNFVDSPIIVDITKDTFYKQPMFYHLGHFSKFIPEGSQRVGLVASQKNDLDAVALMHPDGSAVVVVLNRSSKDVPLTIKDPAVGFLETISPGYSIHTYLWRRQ
# Summary of the method: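 Compounds titrated from 0.6 nM upwards against 0.2 nM enzyme in pH 5.9 citric acid/KH2PO4, taurocholate, tween-20; blue fluorogenic substrate 80 uM, 40 min room temperature, stopped and read Ex 365/Em 440 for AC50.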
# [2] = NFAT Signaling Pathway (AID 444; active = well fitted curve in either direction with a large enough effect, not every such curve was filed as active;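 note: carbachol stimulus at about its EC50 of 1 µM final; % is set by controls: 0 for no effect and ±100 for the full control effect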); conditions: Jurkat NFAT-bla M1, carbachol, beta-lactamase ratio, 5 h; at 7.69 µM (top of the series) unless noted
# Summary of the method: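 Read-out: CCF4 FRET ratio (460 nm/530 nm) after 1 h RT dye loading, used for %activity and AC50 from titration series. Cells: Jurkat NFAT-β-lactamase/M1 line, treated with compound plus 1 uM carbachol for 5 h, 37 °C.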
# [3] = Stat Signaling Pathway (AID 446; active = well fitted curve in either direction with a large enough effect, not every such curve was filed as active;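 note: ME-180 cervical cancer cells given 40 pM IL-6 alongside compound; SIE-controlled beta-lactamase reporter measured as 460/530 nm FRET emission ratio; % is set by controls: 0 for no effect and ±100 for the full control effect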); conditions: ME-180 SIE beta-lactamase reporter, IL-6 stimulated, 5 h; at 7.69 µM (top of the series) unless noted
# Summary of the method: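 IL-6/STAT signaling read in ME-180 cells via an SIE beta-lactamase reporter. Stimulus was 40 pM IL-6 (its AC50) for 5 hrs, so both activation and inhibition register.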
# [4] = target: Glucocorticoid receptor (Homo sapiens) (UniProt P04150); experiment: GR-GFP Redistribution (AID 450;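 active = compounds whose dose series gives a full or clear partial fitted curve of increased nuclear translocation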; note: potency is the fitted concentration of half-maximal effect); conditions: U2OS GR-GFP nuclear translocation, laser cytometry, 2 h
# Glucocorticoid receptor (Homo sapiens), sequence (P04150 whole entry, looked up, the tested form may be a part): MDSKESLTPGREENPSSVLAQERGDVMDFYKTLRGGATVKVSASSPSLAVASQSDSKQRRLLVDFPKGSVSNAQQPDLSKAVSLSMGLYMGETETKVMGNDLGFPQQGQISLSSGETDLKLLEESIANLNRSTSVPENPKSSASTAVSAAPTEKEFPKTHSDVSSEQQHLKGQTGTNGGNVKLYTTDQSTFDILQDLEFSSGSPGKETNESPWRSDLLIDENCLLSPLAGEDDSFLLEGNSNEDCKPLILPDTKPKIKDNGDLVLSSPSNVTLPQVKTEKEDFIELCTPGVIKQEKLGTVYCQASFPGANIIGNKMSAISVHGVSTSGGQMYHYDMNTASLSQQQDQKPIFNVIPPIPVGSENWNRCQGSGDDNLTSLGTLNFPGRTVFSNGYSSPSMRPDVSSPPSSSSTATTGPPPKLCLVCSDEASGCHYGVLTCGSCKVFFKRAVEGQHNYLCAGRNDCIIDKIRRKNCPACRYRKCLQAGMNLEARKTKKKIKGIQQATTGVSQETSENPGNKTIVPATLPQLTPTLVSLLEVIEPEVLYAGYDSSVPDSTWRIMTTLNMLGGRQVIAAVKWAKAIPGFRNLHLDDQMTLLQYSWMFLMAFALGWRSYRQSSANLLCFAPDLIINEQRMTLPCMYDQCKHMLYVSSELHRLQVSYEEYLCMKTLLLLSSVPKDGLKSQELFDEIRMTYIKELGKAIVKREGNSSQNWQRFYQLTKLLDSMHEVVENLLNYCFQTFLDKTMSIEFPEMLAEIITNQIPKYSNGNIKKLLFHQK
# [5] = target: Glucocorticoid receptor (Homo sapiens) (UniProt P04150); experiment: GR-EFC Redistribution (AID 451; calls by dose curve; note: potency is the fitted concentration of half-maximal effect); conditions: CHO-K1 GR-EFC translocation, beta-gal luminescence, 2 h
# Summary of the method: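 Translocation of GR-ED fusion to nuclear EA restores b-gal, read by luminescence after 1 h room-temperature detection. Engineered CHO-K1 biosensor cells, 1,000/well, exposed 2 h at 37 C to titrations up to 46 uM final.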
# [6] = target: Mitogen-activated protein kinase 10 (Mus musculus) (UniProt Q61831); experiment: JNK3 AlphaScreen Assay (AID 530; active = well fitted curve in either direction with a large enough effect, not every such curve was filed as active;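 note: kinase came from lysate of stimulated human HepG2 cells; signal reports phosphorylation of biotinylated GST-cJun 1-79 at Ser73 with 10 µM ATP; % is set by controls: 0 for no effect and ±100 for the full control effect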); conditions: JNK3 lysate, c-Jun phosphorylation; series mostly up to 57.1 µM
# Summary of the method: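 Room-temperature AlphaScreen kinase assay; pre-activated HepG2 lysate as JNK3 source, biotin-GST-cJun(1-79) substrate, 10 uM ATP, compound 15 min preincubation.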
# [7] = target: 3',5'-cyclic-AMP phosphodiesterase 4B (Homo sapiens) (UniProt Q07343); experiment: qHTS Assay for Inhibitors of PDE-IV (AID 607; active = well fitted activation curve with a large enough effect in the main read-out, with a control signal flat, not every such curve was filed as active; note: % of control where 0% means no effect); conditions: HEK293 ACTOne CNG channel cells, membrane potential fluorescence; series mostly up to 22.9 µM
# 3',5'-cyclic-AMP phosphodiesterase 4B (Homo sapiens), sequence (Q07343 whole entry, looked up): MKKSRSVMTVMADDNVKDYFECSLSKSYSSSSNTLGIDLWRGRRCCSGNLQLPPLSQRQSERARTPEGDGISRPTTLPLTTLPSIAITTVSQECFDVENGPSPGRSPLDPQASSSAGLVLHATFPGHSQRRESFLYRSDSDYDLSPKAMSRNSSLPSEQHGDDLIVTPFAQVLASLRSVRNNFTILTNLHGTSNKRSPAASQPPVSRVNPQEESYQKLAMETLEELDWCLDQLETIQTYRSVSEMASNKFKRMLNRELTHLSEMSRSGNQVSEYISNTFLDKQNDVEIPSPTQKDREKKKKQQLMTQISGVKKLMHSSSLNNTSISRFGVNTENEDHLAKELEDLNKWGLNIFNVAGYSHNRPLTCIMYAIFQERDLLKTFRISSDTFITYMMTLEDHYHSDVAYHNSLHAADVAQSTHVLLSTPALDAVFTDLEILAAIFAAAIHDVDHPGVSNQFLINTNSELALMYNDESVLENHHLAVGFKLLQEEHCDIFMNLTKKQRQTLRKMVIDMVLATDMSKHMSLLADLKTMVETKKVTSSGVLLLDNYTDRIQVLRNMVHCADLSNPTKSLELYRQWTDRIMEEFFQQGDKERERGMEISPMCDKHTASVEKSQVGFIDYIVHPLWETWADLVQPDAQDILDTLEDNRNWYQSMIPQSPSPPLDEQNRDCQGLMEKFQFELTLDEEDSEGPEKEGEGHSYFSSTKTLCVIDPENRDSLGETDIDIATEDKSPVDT
# Summary of the method: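 Live HEK293 cells with a modified cyclic nucleotide-gated (CNG) channel report intracellular cAMP via membrane-potential dye fluorescence (ex 535/em 590 nm). Endogenous PDE-IV was targeted. Compounds were tested at up to 22.9 uM final; RO 20-1724 100 uM served as control.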
# [8] = Confirmation and Secondary Assay for Modulators of Hemoglobin Beta Chain Splicing at IVS2 654 locus (AID 910); conditions: HeLa EGFP-654 splicing reporter, GFP fluorescence, 48 h; series mostly up to 38.3 µM;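 note: HeLa cells stably carrying EGFP split by mutant beta-globin IVS2-654 intron; per-well total GFP intensity by laser scanning cytometry after 2-day treatment; % of control where 0% means no effect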
# Summary of the method: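 Readout: per-well total peak green fluorescence (488 nm ex, 500–520 nm em) from objects 5–250 µm, reflecting correct splicing of an EGFP-654 reporter. Compounds were applied for 2 days at 37 °C to overnight-plated HeLa EGFP-654 cells; controls were DMSO and 500 nM IVS2-654 PNA.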
# [9] = Confirmation and Secondary Assay for Modulators of Hemoglobin Beta Chain Splicing at IVS2 705 locus (AID 930); conditions: HeLa EGFP-705 splicing reporter, GFP fluorescence, 48 h; series mostly up to 38.3 µM;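 note: HeLa cells stably expressing the EGFP-705 splicing reporter; GFP fluorescence per well restored by corrected splicing of the IVS2-705 intron in EGFP; % of control where 0% means no effect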
# Summary of the method: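 HeLa EGFP-705 reporter; 500 cells/well, o/n 37C 5% CO2; cpd 2 d; 488 ex/500-520 em laser scan; total peak GFP intensity/well. Ref: 500 nM […] antisense PNA.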
# [10] = qHTS Assay for Lipid Storage Modulators (AID 1519; calls by dose curve); conditions: Drosophila S3 cells, BODIPY lipid droplet/cell ratio, laser cytometry, cells loaded with oleic acid; for activity change, negative = inhibition: at 57.5 µM (top of the series)
# Summary of the method: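 Cells seeded at 5,000 per well were treated with compounds over a concentration series and loaded with oleic acid (400 uM, as added). Lipid droplet fluorescence (488 nm excitation, 500-530 nm channel) was read by laser-scanning cytometry and normalized to 20 uM Triacsin C.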
# [11] = Primary qHTS for small molecule stabilizers of the endoplasmic reticulum resident proteome: Secreted ER Calcium Modulated Protein (SERCaMP) assay (AID 1508630); conditions: SH-SY5Y GLuc-SERCaMP (Gaussia luciferase released on ER calcium loss) secretion, thapsigargin, luminescence; series mostly up to 38.4 µM; note: % is set by controls: 0 for no effect and ±100 for the full control effect
# Summary of the method: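 GLuc-SERCaMP-expressing SH-SY5Y cells, pretreated 16 h with compound, are challenged with thapsigargin to empty ER calcium stores; after 4 h, coelenterazine is added directly to the medium and luminescence is imaged.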
# [12] = target: Cytochrome P450 1A2 (Homo sapiens) (UniProt P05177); experiment: p450-cyp1a2 (AID 410; calls by dose curve; note: potency is the fitted concentration of half-maximal effect;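 for activity change, negative = inhibition: -100% = full effect of reference inhibitor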); conditions: recombinant CYP1A2, luciferin-ME demethylation, luminescence; series mostly up to 57 µM
# Cytochrome P450 1A2 (Homo sapiens), sequence (P05177 whole entry, looked up): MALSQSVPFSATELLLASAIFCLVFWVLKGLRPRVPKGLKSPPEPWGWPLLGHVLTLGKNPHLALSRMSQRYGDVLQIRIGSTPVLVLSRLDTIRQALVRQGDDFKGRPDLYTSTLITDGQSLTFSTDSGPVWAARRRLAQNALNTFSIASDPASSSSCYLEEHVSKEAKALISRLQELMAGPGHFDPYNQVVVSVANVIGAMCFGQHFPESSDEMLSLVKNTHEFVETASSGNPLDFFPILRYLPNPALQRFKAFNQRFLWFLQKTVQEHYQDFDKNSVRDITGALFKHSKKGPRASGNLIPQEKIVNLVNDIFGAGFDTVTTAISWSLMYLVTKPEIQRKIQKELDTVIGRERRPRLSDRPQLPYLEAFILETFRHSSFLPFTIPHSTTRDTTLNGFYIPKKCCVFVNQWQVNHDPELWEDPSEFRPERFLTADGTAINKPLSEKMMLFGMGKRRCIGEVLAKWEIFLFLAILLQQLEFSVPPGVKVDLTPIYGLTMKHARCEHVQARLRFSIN
# Summary of the method: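 Human CYP1A2 (20nM) demethylated Luciferin-ME at its Km (100uM) in 100mM KPO4. After 10 min compound preincubation, NADPH regeneration ran the reaction 60 min at room temperature. Luciferin was read by luminescence, normalized to 57 uM furafylline.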
# [13] = AP1 Signaling Pathway (AID 357; active = well fitted curve in either direction with a large enough effect, not every such curve was filed as active); conditions: ME-180 AP-1-bla reporter, EGF-induced, beta-lactamase ratio, 5 h; at 7.69 µM (top of the series) unless noted
# Summary of the method: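 Read-out was the 460nm/530nm emission ratio (excitation 405nm) after CCF4 loading for 2.5 hours at room temperature. Cells carried an AP-1-driven beta-lactamase reporter, were stimulated with EC50 EGF plus compound for 5 hours, and AC50 values came from titrations.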
# [14] = target: Cytochrome P450 3A4 (Homo sapiens) (UniProt P08684); experiment: qHTS Assay for Inhibitors and Substrates of Cytochrome P450 3A4 (AID 884); conditions: recombinant CYP3A4, Luciferin-PPXE luminescence; series mostly up to 57.1 µM; note: potency is the fitted concentration of half-maximal effect; nearly all actives have a fitted effect of over 50% in size
# Cytochrome P450 3A4 (Homo sapiens), sequence (P08684 whole entry, looked up): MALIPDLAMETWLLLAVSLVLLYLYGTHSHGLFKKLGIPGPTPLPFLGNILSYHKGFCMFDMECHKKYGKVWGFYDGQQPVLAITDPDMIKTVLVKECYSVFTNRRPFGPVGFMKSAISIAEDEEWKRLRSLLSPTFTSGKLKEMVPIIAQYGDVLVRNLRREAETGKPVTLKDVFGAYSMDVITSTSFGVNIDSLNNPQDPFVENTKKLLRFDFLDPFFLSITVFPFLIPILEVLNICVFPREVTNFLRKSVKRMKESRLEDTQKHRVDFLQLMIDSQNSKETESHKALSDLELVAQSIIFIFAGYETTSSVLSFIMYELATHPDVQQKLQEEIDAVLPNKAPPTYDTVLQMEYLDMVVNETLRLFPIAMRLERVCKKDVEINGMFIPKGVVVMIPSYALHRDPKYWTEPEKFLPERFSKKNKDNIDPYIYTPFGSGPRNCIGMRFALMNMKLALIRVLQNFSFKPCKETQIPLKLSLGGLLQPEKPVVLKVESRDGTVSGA
# Summary of the method: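 20 nM human CYP3A4 with 25 uM Luciferin-PPXE (at KM) in 200 mM KPO4, preincubated 10 min with compound; NADPH regeneration started a 60 min RT reaction. Luciferin detected by luminescence, normalized to 57 uM ketoconazole as full inhibition.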
# [15] = target: Cytochrome P450 3A4 (Homo sapiens) (UniProt P08684); experiment: qHTS Assay for Activators of Cytochrome P450 3A4 (AID 885); conditions: recombinant CYP3A4, Luciferin-PPXE luminescence, 60 min; series mostly up to 57.1 µM; note: nearly all actives have a fitted effect of over 65% in size
# Summary of the method: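 Quantitative HTS format: compounds preincubated with 20nM human CYP3A4 and Luciferin-PPXE substrate at KM, reaction started by NADPH regeneration, stopped after 60 min, luciferase luminescence read 20 min later.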
# [16] = qHTS Assay for Identification of Small Molecule Agonists for Hypoxia Response Element Signaling Pathway (AID 914; active = well fitted activation curve with a large enough effect in the signal ratio, with a control signal flat, not every such curve was filed as active; the % refers to the signal ratio; note: potency is the fitted concentration of half-maximal effect; for activation: % of control where 0% means no effect); conditions: ME-180 (cervical carcinoma) HRE-bla reporter, beta-lactamase ratio, CoCl2, 17 h; activation: stronger effect = higher value
# Summary of the method: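 Read-out: CCF4 FRET ratio of 460nm to 530nm emission (excitation 405nm) after 2.5 hours at room temperature, taken from HRE-bla ME-180 cells that had been exposed to compound and EC50 CoCl2 for 17 hours.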
# [17] = target: Ubiquitin carboxyl-terminal hydrolase 1 (Homo sapiens) (UniProt O94782); experiment: Inhibitors of USP1/UAF1: Pilot qHTS (AID 504865); conditions: purified USP1/UAF1, Ub-rhodamine cleavage fluorescence; series mostly up to 54.9 µM;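 note: rhodamine fluorescence freed from ubiquitin-rhodamine substrate followed over time; top concentration of the series differs between compounds; % is set by controls: 0 for no effect and ±100 for the full control effect; nearly all actives have a fitted effect of over 35% in size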
# Ubiquitin carboxyl-terminal hydrolase 1 (Homo sapiens), sequence (O94782 whole entry, looked up): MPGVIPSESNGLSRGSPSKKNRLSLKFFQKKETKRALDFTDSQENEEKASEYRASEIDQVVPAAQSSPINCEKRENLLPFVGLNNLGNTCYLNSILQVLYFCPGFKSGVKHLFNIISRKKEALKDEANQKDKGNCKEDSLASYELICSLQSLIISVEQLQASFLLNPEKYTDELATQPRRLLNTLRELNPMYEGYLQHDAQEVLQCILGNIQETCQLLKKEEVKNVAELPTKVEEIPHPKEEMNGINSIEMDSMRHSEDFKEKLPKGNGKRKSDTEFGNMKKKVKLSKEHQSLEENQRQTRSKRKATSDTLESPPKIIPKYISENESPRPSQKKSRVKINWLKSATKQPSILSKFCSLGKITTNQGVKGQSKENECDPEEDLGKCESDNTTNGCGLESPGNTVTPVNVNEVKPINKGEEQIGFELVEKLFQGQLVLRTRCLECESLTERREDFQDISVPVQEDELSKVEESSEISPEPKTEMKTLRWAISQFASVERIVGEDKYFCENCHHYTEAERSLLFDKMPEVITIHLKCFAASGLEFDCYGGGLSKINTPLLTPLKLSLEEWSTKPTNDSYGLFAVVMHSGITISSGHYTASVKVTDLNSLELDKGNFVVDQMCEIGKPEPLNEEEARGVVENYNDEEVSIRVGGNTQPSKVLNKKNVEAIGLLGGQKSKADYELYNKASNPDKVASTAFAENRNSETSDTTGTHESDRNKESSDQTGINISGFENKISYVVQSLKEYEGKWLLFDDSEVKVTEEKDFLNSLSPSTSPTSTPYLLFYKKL
# Summary of the method: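 In 50mM HEPES pH 7.8 containing 0.5mM EDTA, 1mM TCEP, 0.1 mg/ml BSA and 0.01% Tween-20, 1nM USP1/UAF1 is exposed to compound for 15 min, then Ub-Rho (150nM final) is added and fluorescence is read over time.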
# [18] = target: Cytochrome P450 2C19 (Homo sapiens) (UniProt P33261); experiment: qHTS Assay for Inhibitors and Substrates of Cytochrome P450 2C19 (AID 899); conditions: recombinant CYP2C19, luciferin-H EGE luminescence; series mostly up to 57.1 µM; note: potency is the fitted concentration of half-maximal effect; nearly all actives have a fitted effect of over 60% in size
# Cytochrome P450 2C19 (Homo sapiens), sequence (P33261 whole entry, looked up): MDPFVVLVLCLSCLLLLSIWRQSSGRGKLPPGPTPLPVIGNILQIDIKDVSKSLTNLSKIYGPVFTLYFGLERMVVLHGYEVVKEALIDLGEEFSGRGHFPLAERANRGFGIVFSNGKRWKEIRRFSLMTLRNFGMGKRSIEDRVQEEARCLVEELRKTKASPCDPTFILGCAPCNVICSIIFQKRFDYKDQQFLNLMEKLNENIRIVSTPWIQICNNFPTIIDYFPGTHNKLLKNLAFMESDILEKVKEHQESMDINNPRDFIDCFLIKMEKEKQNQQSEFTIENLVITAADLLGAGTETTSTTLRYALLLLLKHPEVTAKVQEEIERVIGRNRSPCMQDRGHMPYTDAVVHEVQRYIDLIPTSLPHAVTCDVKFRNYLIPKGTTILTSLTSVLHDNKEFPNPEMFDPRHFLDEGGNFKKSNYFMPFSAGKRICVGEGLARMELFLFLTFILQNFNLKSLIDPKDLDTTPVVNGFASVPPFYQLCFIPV
# Summary of the method: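 Reactions contain 5nM enzyme, 10uM Luciferin-H EGE (KM) and 50mM KPO4; compound preincubates 10 min at 37C, NADPH regeneration starts turnover for 60 min. Luminescence after detection reagent gives activity.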
# [19] = measured here: cell count channel max response
# [20] = measured here: lipid channel max response
smiles,measurement,setting,value
N#Cc1cccc(-c2ccc3ncnc(NCc4cccnc4)c3c2)c1,Potency,[1],> 11.4 µM (inactive)
same,"activity change, negative = inhibition",[2],21.6% (inactive)
same,"activity, negative = inhibition",[3],-12.3% (inactive)
same,Potency,[4],> 46 µM (inactive)
same,Potency,[5],> 46 µM (inactive)
same,Potency,[6],inactive
same,Potency,[7],inactive
same,Potency,[8],inactive
same,outcome,[9],inactive
same,"activity change, negative = inhibition",[10],7.68% (inactive)
same,max response,[10]; [19],12%
same,max response,[10]; [20],20.4%
same,outcome,[11],inactive
O=S(=O)(c1ccccc1)N1CCC[C@@]2(CCN(Cc3cc(C(F)(F)F)cc(C(F)(F)F)c3)C2)C1,Potency,[1],> 11.4 µM (inactive)
same,Potency,[12],inactive
same,Potency,[5],> 46 µM (inactive)
same,Potency,[6],inactive
same,Potency,[7],inactive
same,"activity change, negative = inhibition",[10],4.5% (inactive)
same,max response,[10]; [19],17.1%
same,max response,[10]; [20],25.2%
same,outcome,[11],inactive
CS(=O)(=O)Nc1cccc(-c2nccc(-n3ccnc3)n2)c1,"activity change, negative = inhibition",[13],-9.45% (inactive)
same,Potency,[12],0.2 µM (active)
same,"activity change, negative = inhibition",[2],-0.156% (inactive)
same,"activity, negative = inhibition",[3],0.985% (inactive)
same,Potency,[4],> 46 µM (inactive)
same,Potency,[5],> 46 µM (inactive)
same,Potency,[6],inactive
same,Potency,[7],inactive
same,Potency,[14],1.58 µM (active)
same,Potency,[15],inactive
same,Potency,[8],inactive
same,activation,[16],-11.9% (inactive)
same,"activity change, negative = inhibition",[10],2.72% (inactive)
same,max response,[10]; [19],1.42%
same,max response,[10]; [20],5%
same,Potency,[17],inactive
same,outcome,[11],inactive
COc1ccc(C(=O)N2CCC[C@@]3(CCN(C(=O)NC(C)C)C3)C2)cc1,"activity change, negative = inhibition",[13],-14% (inactive)
same,Potency,[12],12.6 µM (active)
same,"activity change, negative = inhibition",[2],8.55% (inactive)
same,"activity, negative = inhibition",[3],-9.21% (inactive)
same,Potency,[5],> 46 µM (inactive)
same,Potency,[6],inactive
same,Potency,[7],inactive
same,Potency,[15],inactive
same,"activity change, negative = inhibition",[10],3.48% (inactive)
same,max response,[10]; [19],8.84%
same,max response,[10]; [20],15.8%
same,outcome,[11],inactive
Cc1cccc(CNc2ncnc3ccc(-c4c(C)noc4C)cc23)c1,"activity change, negative = inhibition",[13],14.8% (inactive)
same,Potency,[12],5.01 µM (active)
same,Potency,[4],> 46 µM (inactive)
same,Potency,[5],> 46 µM (inactive)
same,Potency,[6],inactive
same,Potency,[14],0.794 µM (active)
same,Potency,[15],inactive
same,Potency,[18],5.01 µM (active)
same,Potency,[8],inactive
same,outcome,[9],inactive
same,"activity change, negative = inhibition",[10],-3.45% (inactive)
same,max response,[10]; [19],-9.91%
same,max response,[10]; [20],-10.6%
same,outcome,[11],inactive
Cc1noc(C)c1-c1ccc2ncnc(NCc3ccccc3)c2c1,"activity change, negative = inhibition",[13],21.4% (inactive)
same,Potency,[12],3.16 µM (active)
same,Potency,[4],> 46 µM (inactive)
same,Potency,[5],> 46 µM (inactive)
same,Potency,[6],inactive
same,Potency,[15],inactive
same,Potency,[18],7.94 µM (active)
same,Potency,[8],inactive
same,Potency,[16],3.16 µM (active)
same,outcome,[9],inactive
same,"activity change, negative = inhibition",[10],-0.127% (inactive)
same,max response,[10]; [19],-0.875%
same,max response,[10]; [20],-2.04%
same,outcome,[11],inactive
